Experimental data published in PubChem BioAssay AID1159580 (chemical genetic matrix, 2015).
In all, about 5,500 compounds went through this assay and about 2,000 (36%) were called active. Another 18% or so got no clear call; they are omitted. No stated cut-off is given here; in the data, active means normalized growth mostly below about 0.91 (no sharp cut-off); inconclusive means no clear call, values can overlap the other calls; inactive means mostly above about 0.92. The list shows a part of the results.

Test: chemical genetic growth profiling, strain panel (AID 1159580);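 further: tested at 20 µM; growth read once vehicle control cultures reached saturation at 30 °C; 1 = growth at the plate median or of vehicle wells; lower values mean less growth of the strain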
Conditions: S. cerevisiae deletion strains, growth OD

Measured: normalized growth

CC(=O)Nc1ccc(S(=O)(=O)Nc2ncccn2)cc1
inactive: locus YAL013W, strain DEP1, active compounds read low 1.01 | locus YBR229C, strain ROT2, active compounds read low 0.992 | locus YCL061C, strain MRC1, active compounds read low 1.02 | locus YDL101C, strain DUN1, active compounds read low 0.995 | locus YDL134C, strain PPH21, active compounds read low 0.997 | locus YDR150W, strain NUM1, active compounds read low 0.921 | locus YEL061C, strain CIN8, active compounds read low 1.01 | locus YGR078C, strain PAC10, active compounds read low 1 | locus YHR030C, strain SLT2, active compounds read low 1.08 | locus YHR087W, strain rtc3, active compounds read low 0.987 | locus YJR043C, strain POL32, active compounds read low 1.01 | locus YJR075W, strain HOC1, active compounds read low 0.994 | locus YLR039C, strain RIC1, active compounds read low 1.02 | locus YLR058C, strain SHM2 (second series), active compounds read low 1.03 | locus YLR085C, strain ARP6, active compounds read low 0.958 | locus YLR262C, strain YPT6, active compounds read low 1.13 | locus YML094W, strain GIM5, active compounds read low 0.981 | locus YMR219W, strain ESC1, active compounds read low 1 | locus YMR263W, strain SAP30, active compounds read low 1 | locus YMR307W, strain GAS1, active compounds read low 0.919 | locus YNL153C, strain GIM3, active compounds read low 1.01 | locus YNL298W, strain CLA4 (second series), active compounds read low 1 | locus YNL322C, strain KRE1, active compounds read low 0.999 | locus YNR030W, strain Alg12, active compounds read low 1.01 | locus YPL055C, strain LGE1, active compounds read low 0.92 | locus YPL241C, strain CIN2, active compounds read low 0.963 | locus YPR135W, strain CTF4, active compounds read low 1.08
